Results reported in PubChem BioAssay (EPA / NIEHS).
Results filed as inconclusive are left out. Calls of active or inactive are those of the source. Rule for the calls: active = hit-call score of the fitted dose curve at least 0.9, where 1 is the maximum; inconclusive = response in the unintended direction; inactive = score below 0.9.

Read-out: HMG-CoA synthase (HMGCS2), HMGCS2 (gene 3158)
Assay: CLD_HMGCS2_6hr: CellzDirect (CLD) Gene Expression Assay for HMG-CoA synthase (HMGCS2) at 6 hours (AID 2283682);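 note: actives raise HMGCS2 transcript above the 0.2% DMSO vehicle baseline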
Experimental: CLD_6hr is a cell-based, multiplexed-readout assay that uses hepatocyte, a human liver primary cell, with measurements taken at 6 hours after chemical dosing in a 96-well plate.CLD_HMGCS2_6hr is one of 16 assay component(s) measured or calculated from the CLD_6hr assay. It is designed to make measurements of mRNA induction, a form of inducible reporter, as detected with chemiluminescence signals by Quantitative Nuclease Protection Assay (qNPA) technology.Data from the assay component CLD_HMGCS2_6hr was analyzed at the endpoint, CLD_HMGCS2_6hr, in the positive analysis fitting direction relative to DMSO as the negative control and baseline of activity. Using a type of inducible reporter, gain-of-signal activity can be used to understand changes in the reporter gene as they relate to the gene HMGCS2. Furthermore, this assay endpoint can be referred to as a primary readout. To generalize the intended target to other relatable targets, this assay endpoint is annotated to the lyase intended target family, where subfamily is HMG-CoA synthase.
Human hepatocyte cultures were treated daily for two consecutive days with fresh dosing solutions containing appropriate concentrations of the 320 ToxCast chemicals (chemical identities were blinded to CellzDirect and other ToxCast collaborators), vehicle control (0.2% DMSO), and positive control inducers as summarized in Table 1. Due to the large number of treatment groups and chemicals examined, the ToxCast chemicals were divided into two groups (spanning two independent cultures of hepatocytes from separate donor preparations (Hu778: ToxCast plates 1 and 2; Hu776: ToxCast plates 3 and 4). Each preparation of human hepatocyte cultures was treated with respective vehicle control, medium only control, set of six positive controls/reference chemicals for the five hepatic receptor pathways, and a subset of eight of the ToxCast chemicals (indoxacarb, pyrithiobac-sodium, norflurazon, cyhalofop-butyl, methomyl, thiram, acetochlor, and propiconazole). These replicate data, coupled with internal replicates designed within the blinded ToxCast chemical library, provided additional data to evaluate interindividual differences between hepatocyte preparations and their potential impact on chemical profiles.Cell morphology and integrity were evaluated using phase-contrast microscopy as an indicator of hepatocyte cell health (Tyson & Green, 1987). Cultures for each treatment group (i.e., media, vehicle [0.2% DMSO], positive control inducers [multiple concentrations], and the ToxCast chemicals [multiple concentrations]) were observed and cell morphology was assessed relative to vehicle control cultures at each harvest time point (0, 6, 24, or 48 h). […] Images were evaluated at the conclusion of the study to assess changes in cell integrity and account for the effects of chemical exposure on uncharacteristic changes in concentration-dependent gene expression profiles. The results from these determinations of apparent cytotoxicity were annotated (yes/no) alongside the corresponding qNPA data for reference.At the conclusion of each treatment period, hepatocyte cultures (96-well) were washed with 1 volume of HBSS, lysed by addition of 25 ul ArrayPlate lysis buffer (HTG, Tucson, AZ), and 70 ul/well of Denaturation Oil, denatured by incubation at 95C for 10 min, and frozen at approximately -70C until analysis by nuclease protection assay (qNPA) (Roberts et al., 2007). For qNPA analysis, cell lysates were thawed at 50C for approximately 30 min, qNPA probes were added, and samples were incubated at 95C for 10 min to begin the detection process by denaturing the target RNA, dissociating the duplexes and secondary structure hybridization. At the conclusion of the hybridization period, S1 nuclease reagent was added to each sample to digest all nonprotected nucleotides at 50C for 60-90 min. […]

SMILES	outcome	AC50
CCCCC(CC)COC(=O)c1ccccc1C(=O)OCC(CC)CCCC (stereo not drawn)	inactive	
C=CCC1=C(C)C(OC(=O)C2C(C=C(C)C)C2(C)C)CC1=O (stereo not drawn)	inactive	
CC1COC(Cn2cncn2)(c2ccc(Oc3ccc(Cl)cc3)cc2Cl)O1 (stereo not drawn)	inactive	
CCON=C(CC)C1=C(O)CC(c2c(C)cc(C)cc2C)CC1=O (stereo not drawn)	inactive	
COC(=O)C=C(C)OP(=O)(OC)OC	inactive	
COC(=O)c1ccccc1C(=O)OC	inactive	
CC(C)C1(C)N=C(c2nc3ccccc3cc2C(=O)O)NC1=O (stereo not drawn)	inactive	
CCOc1cc(Oc2ccc(C(F)(F)F)cc2Cl)ccc1[N+](=O)[O-]	inactive	
C=CCC1=C(C)[C@@H](OC(=O)[C@@H]2[C@@H](C=C(C)C)C2(C)C)CC1=O	inactive	
COc1nc(C)nc(NC(=O)NS(=O)(=O)c2ccccc2Cl)n1	inactive	
Cc1ccc(-c2c(Cl)nc(C#N)n2S(=O)(=O)N(C)C)cc1	inactive	
COc1cnc(OC)n2nc(NS(=O)(=O)c3c(OCC(F)F)cccc3C(F)(F)F)nc12	inactive	
CCOP(=S)(OCC)SCn1c(=O)oc2cc(Cl)ccc21	inactive	
CCOC(=O)CC(SP(=S)(OC)OC)C(=O)OCC (stereo not drawn)	inactive	
CCCCOC(=O)c1ccccc1C(=O)OCCCC	inactive	
COC(=O)N(OC)c1ccccc1COc1ccn(-c2ccc(Cl)cc2)n1	inactive	
COC(=O)C(C)Oc1ccc(Oc2ccc(Cl)cc2Cl)cc1 (stereo not drawn)	inactive	

SMILES	outcome	AC50
N#Cc1cc(Br)c(O)c(Br)c1	inactive	
CN(C)C(=S)SSC(=S)N(C)C	inactive	
COc1nc(C)nc(NC(=O)NS(=O)(=O)c2ccccc2CCC(F)(F)F)n1	inactive	
O=C(Nc1ccccc1)Nc1ccnc(Cl)c1	inactive	
CNC(=S)S	inactive	
CCCN(CCC)c1c([N+](=O)[O-])cc(S(N)(=O)=O)cc1[N+](=O)[O-]	inactive	
C#CCOS(=O)OC1CCCCC1Oc1ccc(C(C)(C)C)cc1 (stereo not drawn)	inactive	
O=C(O)c1nc(Cl)ccc1Cl		1890 nM (active)
CCCC1COC(Cn2cncn2)(c2ccc(Cl)cc2Cl)O1 (stereo not drawn)	inactive	
N#CC(CCc1ccc(Cl)cc1)(Cn1cncn1)c1ccccc1 (stereo not drawn)	inactive	
O=C(O)COc1nc(Cl)c(Cl)cc1Cl	inactive	
COP(N)(=O)SC (stereo not drawn)	inactive	
N#Cc1nn(-c2c(Cl)cc(C(F)(F)F)cc2Cl)c(N)c1S(=O)C(F)(F)F (stereo not drawn)	inactive	
CCc1nn(C)c(C(=O)NCc2ccc(C(C)(C)C)cc2)c1Cl	inactive	
CC(C)(C)c1ccc(CSc2cnn(C(C)(C)C)c(=O)c2Cl)cc1	inactive	
CCNc1nc(Cl)nc(NC(C)C)n1	inactive	
